Tb PYK inh – qHTS of Trypanosoma Brucei Inhibitors; TbPYK enzyme, Kinase-Glo Plus ATP luminescence, 45 min; Potency, µM (titrated, usually from 76.8 µM), most hits filed as inhibitors; 410,000 tested, 0.12% active; also: nearly all actives have a fitted effect of over 50% in size
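Luminescent Kinase-Glo Plus end-point after 45 min room-temperature reaction of T. brucei pyruvate kinase started with 130 uM ADP (final). Buffer TEA 50 mM pH 7.2 with KCl, MgCl2, BSA, Tween-20; titration-based qHTS with fitted concentration-effect curves.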
Shiga inhibitor – A qHTS for Small Molecule Inhibitors of Shiga Toxin. Vero cells, Shiga toxin protein synthesis inhibition reporter. inhibition, % at 38.7 µM. 290,000 tested, 9.2% active; in the data active = inhibition mostly above about 28%, no sharp cut-off; inactive = mostly below about 43%
Giardia FBPA inh – qHTS Assay for Inhibitors of Fructose-1,6-bisphosphate Aldolase from Giardia Lamblia; A8B2U2; purified Giardia FBPA; Potency, µM (highest dose often 59.6 µM), usual class: inhibitors; 290,000 tested, 0.71% active; AID 2451, 2010; also: nearly all actives have a fitted effect of over 55% in size
Target sequence (A8B2U2 whole entry, looked up): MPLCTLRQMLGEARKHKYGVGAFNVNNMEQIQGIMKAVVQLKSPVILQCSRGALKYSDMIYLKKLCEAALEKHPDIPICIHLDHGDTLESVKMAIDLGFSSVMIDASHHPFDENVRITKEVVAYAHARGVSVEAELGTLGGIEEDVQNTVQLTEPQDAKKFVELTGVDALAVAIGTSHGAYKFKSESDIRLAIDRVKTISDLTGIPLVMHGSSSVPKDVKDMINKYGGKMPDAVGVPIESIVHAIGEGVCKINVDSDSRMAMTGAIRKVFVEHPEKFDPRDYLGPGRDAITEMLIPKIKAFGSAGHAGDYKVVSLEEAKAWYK
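Giardia FBPA (40 nM reagent) was preincubated 10 min at RT with compound (up to 57.5 uM final), then substrate plus GAPDH/TPI/NAD/arsenate coupling system with diaphorase/resazurin was added; resorufin fluorescence (525/598 nm) was read after 20 min.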
Cycloheximide cs – Cycloheximide Counterscreen for Small Molecule Inhibitors of Shiga Toxin; cell reporter, cycloheximide protein synthesis inhibition counterscreen; 300,000 tested, 12% active; AID 2314, 2010; max response, %; in the data active = max response mostly above about 13%, no sharp cut-off; inactive = mostly below about 14%; also: read at 38.3 µM for the half of the compounds with a filed dose
RE007 growth inh – qHTS Assay for Inhibitors of the HIV-1 protein Vpr. AID 651644, 2012. Potency, µM (series often up to 92.2 µM), hits mostly inhibitors. 360,000 tested, 0.21% active. S. pombe RE007 Vpr strain, BacTiter-Glo ATP luminescence, 24 h; active = well fitted falling curve with a large enough effect; inconclusive = small, poorly fitted or top-dose-only effect; inactive = no such curve, though single readings can be large or run the other way; also: nearly all actives have a fitted effect of over 50% in size
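Fission yeast RE007 carrying one integrated HIV-1 vpr copy, seeded at OD 0.01 in PMG+AL medium with 23 nL pinned compound. Grown 24 h at 30 degrees; viability read by BacTiter-Glo luminescence after 5 min.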
LmPK inh – qHTS Assay for Inhibitors of Leishmania Mexicana Pyruvate Kinase (LmPK); Potency, µM (top dose mostly 57.5 µM), usual class: inhibitors; 290,000 tested, 0.37% active; purified LmPK, Kinase-Glo ATP luminescence, 1 h
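Kinase-Glo luminescence read after 1 h RT reaction of 0.1 nM LmPK with 0.5 mM PEP and 0.1 mM ADP. Activity scaled between uninhibited and enzyme-free controls.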
Numbers stand for hits; i = inactive; ? = inconclusive; nt = no result shown; [ ] = another dose, or the depositor's remark. This is one part of a sample in which hits are shown more often than they occur. Unless noted, calls follow the shape of the dose curve; as a rule, active = well fitted curve in the direction sought with a large enough effect; inconclusive = small, poorly fitted or top-dose-only effect, or another doubt; inactive = no such curve, though single readings can be large; an effect the other way counts as inactive or inconclusive.

SMILES	Tb PYK inh	Shiga inhibitor	Giardia FBPA inh	Cycloheximide cs	RE007 growth inh	LmPK inh
CN(C)c1cc2c(c(N(C)C)c1)C(=O)c1ccccc1C2=O	i	i	i	39	i	i
C[C@]12C=CC(=O)C=C1CCC1C2C(=O)C[C@]2(C)C1CC[C@]2(O)C(=O)CO (some centres not stated)	nt	nt	i	nt	nt	nt
C/C(=N\NC(=O)c1c[nH]c2ccccc12)c1ccc2c(c1)OCO2	i	42	i	29	i	i
C=CCN=C1CCCc2c1[nH]c1ccc(C)cc21	i	50	i	30	i	i
O=C(c1cc2c(s1)CCCC2)N1CCN(c2ccccc2)CC1	i	151	i	24	i	i
O=C(CCn1c(=S)oc2ccccc21)Nc1ccc2c(c1)OCCO2	i	i	i	15	i	i
COc1ccc(NC(=O)c2cc3ccccc3o2)cn1	i	nt	i	36	i	i
O=C1NC(=S)S/C1=C1\Sc2ccccc2N1CCCS(=O)(=O)O	i	i	?	i	i	16µM
O=C(OCc1ccccc1)c1ccc2c(c1)-c1ccccc1C2=O	i	26.7	i	16.2	i	i
COCCCNC(=S)Nc1ccc(C)cc1[N+](=O)[O-]	i	55.0	i	19.7	i	i
C=CCNC(=S)N/N=C/c1ccc(-c2ccc(Cl)cc2Cl)o1	i	nt	nt	nt	i	nt
CCOc1ccc(S(=O)(=O)N2CCC(c3ccncc3)CC2)cc1	i	nt	nt	nt	nt	nt
CC(C)ON(C(C(=O)NO)C(C)C)S(=O)(=O)c1ccc(-c2ccccc2)cc1 (configuration not stated)	nt	i	i	i	nt	nt
Cc1cc(C(=O)COC(=O)c2ccccc2NCCO)c(C)n1CC1CCCO1 (configuration not stated)	i	111.9	nt	88.7	i	i
Cc1ccc(NC(=O)C(=S)NCc2ccco2)cc1	i	i	i	38	i	i
Cc1ccc(-c2nc3c(c(SCC(=O)N4CCCC4)n2)COC(C)(C)C3)cc1	i	nt	nt	nt	i	nt
Cc1ccc(SCCC(=O)N2CCOCC2)cc1	i	i	i	26	i	i
O=C(Nc1cccc(C(F)(F)F)c1)Nc1cc(Cl)ccc1C(=O)O	nt	i	i	i	nt	nt
CC(C)(C)OC(=O)N1CCC(c2c(C(=O)NCCN3CCOCC3)cnn2-c2ccccc2)CC1	i[15.4 µM]	nt	nt	nt	nt	nt
O=C(NCCc1ccc(F)cc1)c1cc2ccccc2oc1=O	i	i	nt	i	i	i
CCOC(=O)c1c(C)[nH]c(CCC(=O)NCc2ccccc2C)c1C	i	nt	nt	nt	nt	nt
COc1cccc(NC(=O)Cn2c(=O)n(-c3ccc(C)cc3)c(=O)c3ccc(C(=O)NCc4ccco4)cc32)c1	i	nt	nt	nt	nt	nt
CCOC(=O)c1[nH]c2ccc(F)cc2c1NC(=O)c1ccccc1C(=O)O	i	96.3	i	43.2	i	i
CCNC(=O)c1c(NC(=O)Cc2coc3ccc(CC)cc23)sc2c1CCCC2	i	nt	nt	nt	nt	nt
Clc1ccc(/C=N/NC(=Nc2ccccc2)c2ccccn2)c(Cl)c1	i	124	i	41	i	i
SMILES	Tb PYK inh	Shiga inhibitor	Giardia FBPA inh	Cycloheximide cs	RE007 growth inh	LmPK inh
CC(C)(C)c1ccc(C(=O)N2CCN(Cc3cc(=O)n4nc(-c5ccccc5F)sc4n3)CC2)cc1	i	nt	nt	nt	nt	nt
CCN1CCCC1CNC(=O)c1csc2c1CCCC2 (configuration not stated)	i	i	i	i	i	i
CCn1c(=O)n(C2=C(CO)CN(CC3CCCCCCC3)CC2)c2ccccc21	nt	i	i	i	nt	nt
O=C(COc1ccc(Br)cc1Cl)c1ccc[nH]1	i	69	i	38	i	i
Cc1cc(NCc2ccco2)nc2cc(O)ccc12	i	i	i	i	i	i
COC(=O)c1ccc(NC(=S)Nc2ccccn2)cc1	i	73	i	42	i	i
N#C/C(=C\c1cccnc1)c1nc2c(s1)CCCC2	i	156	i	44	i	i
O=S(=O)(c1ccccc1)N1CCC2(CCCN(Cc3cc(C(F)(F)F)cc(C(F)(F)F)c3)C2)CC1	i	nt	i	nt	nt	nt
Cc1cc(N2CCN(C(=O)c3ccco3)CC2)n2ncc(-c3ccccc3)c2n1	i	64	i	31	i	i
CCOc1ccc(NC(=O)CN2CCN(CC(=O)Nc3ccc(N(C)C)cc3)CC2)cc1	i	81	i	25	i	i
COc1ccc(C(=O)Nc2ccc(Cl)cc2C(=O)NCc2ccco2)cc1	i	i	i	14	i	i
CCCCN(CC)c1nc(-c2ccccc2F)nc2ccccc12	i	nt	nt	nt	nt	nt
CCNC(=S)N/N=C/c1cccc(C)c1	i	56	i	37	i	i
Fc1ccc(-c2n[nH]c(=S)n2/N=C/c2c[nH]c3ccccc23)cc1	i	i	i	i	i	i
Cn1c2ccccc2c2cc(C(=O)N3CCOCC3)sc21	i	i	i	21	i	i
O=C(COc1ccccc1O)Nc1ccc(Cl)cc1	i	56	i	28	i	i
O=C(Nc1ccc(Cl)cc1)C1CCC(CNS(=O)(=O)c2ccc(Br)s2)CC1 (configuration not stated)	i	nt	nt	nt	nt	nt
COc1ccc(C2=NN(CC(=O)NCCc3ccc(OC)c(OC)c3)C(=O)CC2)cc1	i	nt	nt	nt	nt	nt
Cc1ccc2[nH]c3c(NCc4ccccc4)ncnc3c2c1	i	80	i	39	i	i
Cc1nnsc1C(=O)N/N=C/c1c(F)cccc1Cl	i	i	i	i	i	i
CCOC(=O)c1nn(-c2cc(C(=O)OC)cc(C(=O)OC)c2)cc1O	i	i	i	i	i	i
CCc1nnc(NC(=O)c2cc3c(s2)CCCCC3)s1	i	nt	nt	nt	i	nt
CCOC(=O)C1CCN(C(=O)CCCOc2ccccc2)CC1	i	64	i	36	i	i
CCOC(=O)c1cccc(NC(=O)c2cc(C)nc3c2c(C)nn3-c2ccc(C)cc2)c1	i	nt	nt	nt	nt	nt
CC(C)Cn1c(/C=C/c2ccco2)nc2ccccc21	i	i	i	19	i	i
SMILES	Tb PYK inh	Shiga inhibitor	Giardia FBPA inh	Cycloheximide cs	RE007 growth inh	LmPK inh
Cc1ccc2nc(NC(=O)c3ccc4c(c3)OCO4)sc2c1	i	76	i	62	i	i
O=C(CN1CCOCC1)N/N=C/C(Br)=C\c1ccccc1	i	i	i	i	i	i
Cc1nnc(SCc2cc(=O)[nH]c(/N=C(\N)Nc3ccccc3Sc3ccccc3)n2)s1	i	i	i	i	i	i
Cc1ccc(-n2ncc3c(N4CCCC(C)C4)ncnc32)c(C)c1 (configuration not stated)	i	82.6	i	64.9	i	i
O=C(OCc1nnc(-c2ccccc2)o1)c1cc([N+](=O)[O-])ccc1Cl	i	i	i	i	i	i
COc1ccc(NC(=O)c2oc3ccc(S(=O)(=O)N(C)C4CCCCC4)cc3c2C)cc1Cl	i	nt	nt	nt	nt	nt
COc1ccccc1C(=O)Nc1ccc2c3c(cccc13)CC2	i	87	i	38	i	i

High-throughput results: PubChem BioAssay, National Center for Advancing Translational Sciences (NCATS)
